Measurements reported in PubChem BioAssay AID1903 (Southern Research Specialized Biocontainment Screening …, 2009).
Values joined by “and” are separate entries in the source; they are usually repeats but may differ in a detail not shown here. Equal values may be shown once. Screen size: about 310,000 compounds; about 1,200 (0.39%) were called active. The rule behind the calls is not given here. A selection follows. Entries with a potency or affinity are not part of this list.

What follows are compounds tested against Large T antigen (Simian virus 40) (UniProt P03070) (assay: TAg ATPase/helicase activity blockers – biochemical (AID 1903)). Details: SV40 large T antigen ATPase/helicase inhibition assay; at 20 µM; hits give high values.
Sequence of Large T antigen (Simian virus 40) (P03070 whole entry, looked up): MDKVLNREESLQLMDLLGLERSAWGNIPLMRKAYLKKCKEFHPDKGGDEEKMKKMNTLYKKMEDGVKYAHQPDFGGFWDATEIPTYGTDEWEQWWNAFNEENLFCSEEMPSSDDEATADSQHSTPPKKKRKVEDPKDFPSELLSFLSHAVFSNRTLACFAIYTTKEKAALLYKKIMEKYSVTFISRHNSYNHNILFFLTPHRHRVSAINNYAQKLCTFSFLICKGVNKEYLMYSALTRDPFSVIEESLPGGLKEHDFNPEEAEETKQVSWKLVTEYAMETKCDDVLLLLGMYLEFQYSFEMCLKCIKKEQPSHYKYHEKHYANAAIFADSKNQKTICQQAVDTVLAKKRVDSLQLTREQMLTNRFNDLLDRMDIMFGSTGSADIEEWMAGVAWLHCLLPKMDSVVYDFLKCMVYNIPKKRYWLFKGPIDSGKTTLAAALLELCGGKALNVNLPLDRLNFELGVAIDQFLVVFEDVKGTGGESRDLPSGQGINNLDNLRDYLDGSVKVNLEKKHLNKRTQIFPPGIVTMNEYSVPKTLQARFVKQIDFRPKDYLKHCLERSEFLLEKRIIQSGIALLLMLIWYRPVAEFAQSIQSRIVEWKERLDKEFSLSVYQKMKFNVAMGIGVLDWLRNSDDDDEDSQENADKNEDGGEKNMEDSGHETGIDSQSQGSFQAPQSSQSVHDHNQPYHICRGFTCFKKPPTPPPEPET

inhibition, inactive:
CCn1c(SCC(=O)Nc2nccs2)nnc1-c1ccc(S(=O)(=O)N2CCCCCC2)cc1 -0.295%
Cc1ccc(S(=O)(=O)N2CCCC(C(=O)NCC3CCCO3)C2)cc1 (stereo not given) 3.23%
O=S(=O)(c1ccc(Cl)cc1)N1CCCCCC1 20.7%
Cc1ccc(S(=O)(=O)N2CCN(S(=O)(=O)c3ccccc3)C2)cc1 6.18%
CC1CN(S(=O)(=O)c2ccccc2)C(C)CN1S(=O)(=O)c1ccccc1 (stereo not given) 8.4%
CN1CCN(S(=O)(=O)c2ccc(Cl)cc2)CC1 0.99%
CCCN(CCC)C(=O)Cc1coc2ccc3ccccc3c12 3.36%
Cc1cc2cc(CNC(=O)Nc3ccccc3)ccc2n1C 4.59%
O=C1NCCN/C1=C\C(=O)c1ccc(Cl)cc1 12.3%
CCOc1ccc(NC(=O)COn2nnc3ccc(S(=O)(=O)N4CCOCC4)cc32)cc1 11.2%
COc1ccc(OC)c(-c2c3cc(O)c(=O)cc-3oc3cc(O)c(O)cc23)c1 73.4%
CCOc1ccccc1-c1c2cc(O)c(=O)cc-2oc2cc(O)c(O)cc12 15.8%
Cc1c2cc(O)c(=O)cc-2oc2cc(O)c(O)cc12 57.6%
O=c1cc(-c2ccccc2[N+](=O)[O-])oc2ccccc12 1.45%
CCOc1ccccc1NC(=O)CSc1nnc(CNC(=O)c2cc(OC)c(OC)c(OC)c2)o1 5.49%
COc1ccccc1CNC(c1ccccc1)c1ccccc1 21.1%
COc1ccc(C2NC(c3ccc(OC)c(OC)c3OC)C(C)C(=O)C2C)c(OC)c1OC (stereo not given) -0.23%
CCc1c(C)nc(N)nc1Cl 10.9%
CCOC(=O)C(Sc1cc(C)nc(N)n1)C(C)=O (stereo not given) 7.31%
O=C1C=C(Nc2ccc(Cl)cc2)CC(c2ccco2)C1 (stereo not given) 24.2%
O=C1C=C(Nc2cccc(O)c2)CC(c2ccco2)C1 (stereo not given) 6.63%
COc1ccccc1-c1ocnc1C(=O)N1CCN(S(=O)(=O)c2ccc(NC(C)=O)cc2)CC1 4.74%
CCOC(=O)c1c(C)nc2ccccc2c1-c1ccccc1 5.96%
CN(C)c1ccc(N/C=C/C(=O)c2ccc(F)cc2)cc1 18.2%
COc1ccc(N/C=C/C(=O)C(F)(F)F)cc1 9.63%
CN(C)c1ccc(N/C=C/C(=O)C(C)(C)C)cc1 27.8%
O=C(/C=C/Nc1ccccc1)c1ccccc1 10.3%
Cc1ccc(-c2nn(-c3ccccc3)cc2C(N)=O)o1 1%
COc1ccc(CN2CCN(C(=O)CCC(=O)Nc3nnc(C(F)(F)F)s3)CC2)cc1F 25.2%
CCn1c(C)nc2cc(C(=O)N/N=C(\C)c3ccc(N4CCOCC4)cc3)ccc21 9.23%
O=C1[C@H]2CCCC[C@H]2C(=O)N1CCCCN1CCN(c2nsc3ccccc23)CC1 11.2%
Oc1c(CN2CCCC(C(F)(F)F)C2)cc(Cl)c2ccccc12 (stereo not given) 6.33%
COc1ccc(CN2C(=O)CSCC2=O)cc1OC 23.5%
CC1CCCN(S(=O)(=O)c2cnc[nH]2)C1 (stereo not given) 16.4%
CC(=O)c1ccc([N+](=O)[O-])c(CS(=O)(=O)c2ccc(Cl)cc2)c1 2.52%
Cc1ccc(S(=O)(=O)Cc2ccc([N+](=O)[O-])cc2)cc1 12.8%
C=CCNc1nc(-c2cc3ccccc3o2)cs1 16.7%
COc1ccc([C@@H]2CC=C(C(=O)O)[C@H](c3cccc(Cl)c3)N2S(=O)(=O)c2ccccc2C)cc1 20.5%
COc1cc(-c2cc(=O)c3c(O)c(OC)c(OC)c(OC)c3o2)cc(OC)c1OC 1.45%
COc1cc(-c2cc(=O)c3c(O)cc(O)cc3o2)ccc1O 11.8%
COc1ccc(-c2cc(=O)c3c(OC)c(OC)c(OC)c(OC)c3o2)cc1OC 8.13% and 2.63% and 16.4%
COc1ccc(-c2cc(=O)c3ccccc3o2)cc1 4.04%
Nc1nnc(-c2cccc([N+](=O)[O-])c2)o1 -0.81%
CCCCCCn1cc(C(=O)OCC)c(=O)c2cc(F)c(F)cc21 20.5%
CCC(C)C(NC(=O)C(N)CC(C)C)C(=O)NC(CCC(=O)OCc1ccccc1)C(N)=O (stereo not given) -6.23%
CC(=O)Nc1ccc(NCc2cccs2)cc1 15.1%
O=C(O)c1cc(NCc2cccs2)ccc1N1CCOCC1 16.1%
O=C(O)c1ccc(NCc2cccs2)cc1 5.7%
COC(=O)c1cc(NCc2cccs2)ccc1N1CCOCC1 36.1%
O=C(COC(=O)COc1ccccc1[N+](=O)[O-])Nc1ccc(S(=O)(=O)N2CCCCC2)cc1 9.97%
CC(=O)Nc1ccc(NC(=O)CSc2nnc(NC(=O)c3cccc(F)c3)s2)cc1 7.35%
COc1ccc(CC2(CO)COc3ccccc3C2=O)cc1 (stereo not given) 18%
CCn1c(SCC(=O)Nc2cc(OC)ccc2OC)nnc1C1CCCCC1 5.72%
CN(C)C(=O)COC(=O)c1cc(Cl)cc(Cl)c1N 7.1%
CCOC(=O)C1=C(CCc2ccccc2)NC(=O)NC1c1ccc(C#N)cc1 (stereo not given) 13.1%
O=C(Nc1ccc(N2CCOCC2)cc1)C1CCN(S(=O)(=O)c2ccccc2F)CC1 13.6%
O=C1C(Cl)=C(N2CCOCC2)C(=O)N1c1ccccc1F 11.2%
O=C1C(Cc2ccccc2)Nc2ncnc(N3CCOCC3)c2N1Cc1ccc(Cl)cc1 (stereo not given) 9.83%
Cn1c(=Nc2ccccc2)sc2ccccc21 -5.34%
COc1ccc(N=c2sc3ccccc3n2C)cc1 7.43%
CC1CCCCN1c1ncnc2ccccc12 (stereo not given) 0.555%
CC(C)OC(=O)Cc1nc2sc(-c3ccccc3)cc2c(=O)[nH]1 6.88%
CCN(CC)Cc1ccccc1Sc1ccccc1 16.5%
CNCc1ccccc1Sc1cccc(O)c1 25.7%
CNCc1ccccc1Sc1ccc(O)c(O)c1 -1%
CN(C)Cc1ccccc1Sc1ccc(Br)cc1 9.88%
CCC(C)C(NC(=O)c1ccc(Cl)cc1)C(=O)Nc1cccnc1 (stereo not given) -3.25%
CCOC(=O)c1c(NC(=O)CSc2nnnn2C)sc(CC)c1C 4.57%
O=C(N/C(=C/c1cccs1)C(=O)N1CCOCC1)c1ccccc1 6.38%
Cc1ccc(Nc2nc(N3CCOCC3)c3ccccc3n2)cc1 6.59%
CN1CCN(c2nc(-c3ccccc3O)nc3ccccc23)CC1 3.42%
COc1ccc(Nc2nc(N3CCCCC3)c3ccccc3n2)cc1 8.24%
COc1ccc(Nc2nc(N3CCCC3)c3ccccc3n2)cc1 17.3%
COc1ccc(OC)c(NC(=O)CSc2ccc(-c3ccco3)nn2)c1 11.7%
CC(C)(C)OC(=O)[C@H](Cc1ccccc1)NC(=O)c1nc[nH]c1C(=O)N1CCN(c2ccccc2)CC1 10.9%
Cc1cc(C(=O)NNC(=S)NCc2ccco2)n(C)n1 -6.03%
CC(=O)OCCCNc1cc(Sc2nc3ccccc3s2)c2nonc2c1[N+](=O)[O-] 22%
CCC(=O)OCCNc1cc(Sc2nc3ccccc3s2)c2nonc2c1[N+](=O)[O-] 10.9%
CC(C)C(=O)N1CCC(Cc2ccccc2)CC1 12.3%
COc1cc(Cl)c(S(=O)(=O)N2CCCC2)cc1Cl 17.9%
O=C1C=CC(=O)N1c1ccc(I)cc1Cl 8.61%
CNC(=O)COC(=O)c1nc(-n2nc(C)cc2C)ccc1Cl 1.24%
COc1ccc(C(=O)Nc2nccs2)cc1 4.19%
O=c1[nH]c(/C=C\c2ccc(O)c(Cl)c2)nc(O)c1[N+](=O)[O-] 22.7%
COc1ccc(/C=C\c2nc(O)c([N+](=O)[O-])c(=O)[nH]2)cc1O 5.95%
Cc1csc(Sc2ccc(S(=O)(=O)N3CCCC3)cn2)n1 10.9%
O=C(O)c1cc(-c2cccs2)nc2ccc(Br)cc12 15.7%
NC(=O)c1nsc(C(=O)N(c2ccc(F)cc2)C(C(=O)NCC2CCCO2)c2ccc3ncccc3c2)c1N (stereo not given) -0.08%
O=C(NC1CCSc2ccccc21)c1ccc(Cl)c(S(=O)(=O)N2CCOCC2)c1 (stereo not given) 9.03%
NS(=O)(=O)c1cccc(C(=O)NC2CCSc3ccccc32)c1 (stereo not given) -2.32%
COC(=O)C1=C(C)NC(=S)N(C(C)=O)C1c1ccc(OC)c(OC)c1 (stereo not given) 9.87%
COC(=O)Cc1c(C)c2ccc(OCC(=O)c3ccc(OC)c(OC)c3)cc2oc1=O 14.4%
Cc1csc(NC(=O)CS(=O)(=O)Cc2ccccc2)n1 0.95%
COc1cccc(NC(=O)c2cc([N+](=O)[O-])ccc2NC(=O)CNCC2CCCO2)c1 (stereo not given) 3.88%
Cc1cc(SCC(=O)c2ccc(O)c(O)c2)n2nc(C)c(-c3ccccc3)c2n1 31.3%
O=C(CSc1nc2ccccc2n1CCc1ccccc1)NC1CC1 5.51%
O=C(CSc1nc2ccccc2n1CCc1ccccc1)N1CCOCC1 11.6%
Cn1c(SCC(=O)c2ccc(O)c(O)c2)nnc1-c1ccccc1 27.2%
Cc1cc(C)nc(SCC(=O)c2ccc(O)c(O)c2)n1 35.3%
Cc1cc(SCC(=O)c2ccc(O)c(O)c2)nc2ccccc12 35.4%
